Assay results published in PubChem BioAssay.
Values without a mark were called inactive. A call without a number means that no potency is given here. For some of these results: Potency and affinity values are given separately. Active and inactive are the calls of the source. Unless noted, how the calls were made is not given here.

Columns and labels:
[1] = antimalarial activity against Dd2 strain (AID 2302;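 active means growth inhibition above 50% at the single 2 µM test dose, taken to imply half-maximal potency below 2 µM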); settings: P. falciparum Dd2 in RBCs, LDH growth readout, 72 h; at 2 µM; hits give high values
[2] = HepG2 cytotoxicity, primary screen, cytotoxicity control for P. falciparum antimalarial project, cell-based, ATP luminescence (AID 2303;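 active means inhibition above 50%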); settings: HepG2 viability, 24-48 h, at 10 µM, hits give high values
[3] = molecular target: L-lactate dehydrogenase (Plasmodium falciparum (isolate CDC / Honduras)) (UniProt Q27743); experiment: PfLDH activity inhibition – cell lysate, 3D7 strain, counter-screen for P. falciparum growth inhibition project (AID 2304); settings: P. falciparum 3D7 crude extract, LDH APAD/NBT absorbance; at 2 µM; hits give high values
L-lactate dehydrogenase (Plasmodium falciparum (isolate CDC / Honduras)), sequence (Q27743 whole entry, looked up): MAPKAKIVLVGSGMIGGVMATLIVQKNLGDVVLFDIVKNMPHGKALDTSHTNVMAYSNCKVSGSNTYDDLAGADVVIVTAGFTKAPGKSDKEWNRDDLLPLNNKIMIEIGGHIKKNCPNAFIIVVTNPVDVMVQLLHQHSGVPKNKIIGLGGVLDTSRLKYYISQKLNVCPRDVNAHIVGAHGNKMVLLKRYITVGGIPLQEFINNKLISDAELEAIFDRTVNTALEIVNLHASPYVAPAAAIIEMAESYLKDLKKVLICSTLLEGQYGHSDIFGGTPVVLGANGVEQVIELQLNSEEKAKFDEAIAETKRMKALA

[4] = inhibition of 3D7 malaria parasite growth – strain 3D7 (AID 2306); settings: P. falciparum 3D7 erythrocytic growth, LDH absorbance, 72 h; at 2 µM; hits give high values
[5] = molecular target: Calcium-dependent protein kinase 1 (Plasmodium falciparum (isolate 3D7)) (UniProt P62344); experiment: PfCDPK1 kinase inhibitors, biochemical, TCAMS library (AID 1159585; cut-off not given, nearly all actives have IC50 up to about 0.98 µM;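 further: inhibitors leave more ATP so luminescence rises with inhibition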); settings: recombinant PfCDPK1, Kinase-Glo ATP depletion luminescence
Calcium-dependent protein kinase 1 (Plasmodium falciparum (isolate 3D7)), sequence (P62344 whole entry, looked up): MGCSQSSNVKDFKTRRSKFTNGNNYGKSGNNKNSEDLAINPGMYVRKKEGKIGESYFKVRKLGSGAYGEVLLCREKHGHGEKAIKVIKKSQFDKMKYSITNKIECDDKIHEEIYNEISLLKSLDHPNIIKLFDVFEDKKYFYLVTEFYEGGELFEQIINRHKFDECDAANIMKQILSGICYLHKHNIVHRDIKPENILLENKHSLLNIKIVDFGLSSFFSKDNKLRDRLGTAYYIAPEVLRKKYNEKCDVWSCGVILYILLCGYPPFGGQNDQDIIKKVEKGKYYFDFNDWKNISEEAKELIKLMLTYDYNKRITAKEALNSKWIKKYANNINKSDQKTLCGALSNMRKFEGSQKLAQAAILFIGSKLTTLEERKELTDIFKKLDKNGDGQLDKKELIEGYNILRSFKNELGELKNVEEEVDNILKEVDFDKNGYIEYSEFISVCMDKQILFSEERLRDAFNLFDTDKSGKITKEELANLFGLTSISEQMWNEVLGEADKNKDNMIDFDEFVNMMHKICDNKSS

[6] = molecular target: Plasmodium falciparum protein kinase 6 (PK6, PF3D7_1337100) (UniProt Q8IDW1); experiment: PfPK6 kinase inhibitors, biochemical, TCAMS library (AID 1159586); settings: recombinant PfPK6, Kinase-Glo ATP depletion luminescence
Plasmodium falciparum protein kinase 6 (PK6, PF3D7_1337100), sequence (Q8IDW1 1-305): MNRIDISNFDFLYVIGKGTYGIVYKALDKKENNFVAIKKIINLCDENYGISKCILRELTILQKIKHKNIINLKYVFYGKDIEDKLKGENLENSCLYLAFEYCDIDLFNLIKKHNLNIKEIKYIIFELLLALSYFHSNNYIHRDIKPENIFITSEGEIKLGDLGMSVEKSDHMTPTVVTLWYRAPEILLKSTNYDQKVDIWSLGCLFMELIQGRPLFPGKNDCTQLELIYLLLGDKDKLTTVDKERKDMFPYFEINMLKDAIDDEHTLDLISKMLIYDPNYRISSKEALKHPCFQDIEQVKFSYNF

[7] = molecular target: Protein kinase 7 (PK7), Plasmodium falciparum 3D7 (PF3D7_0213400) (UniProt Q7YTF7); experiment: inhibition of Plasmodium PK7 catalytic activity – biochemical, TCAMS antimalarial set, Kinase-Glo luminescence (AID 1159587); settings: recombinant PfPK7, Kinase-Glo ATP depletion luminescence
Protein kinase 7 (PK7), Plasmodium falciparum 3D7 (PF3D7_0213400), sequence (Q7YTF7 1-343): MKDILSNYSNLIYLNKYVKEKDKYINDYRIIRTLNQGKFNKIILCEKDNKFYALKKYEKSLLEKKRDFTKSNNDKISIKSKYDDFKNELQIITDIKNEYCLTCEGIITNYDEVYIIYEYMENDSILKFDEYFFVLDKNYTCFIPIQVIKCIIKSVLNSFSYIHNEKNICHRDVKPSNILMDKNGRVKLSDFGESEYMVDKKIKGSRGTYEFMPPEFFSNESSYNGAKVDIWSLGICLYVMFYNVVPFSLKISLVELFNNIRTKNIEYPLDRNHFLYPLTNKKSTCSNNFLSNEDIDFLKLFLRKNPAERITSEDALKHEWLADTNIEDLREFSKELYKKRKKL

[8] = molecular target: Calcium-dependent protein kinase 4 (Plasmodium falciparum (isolate 3D7)) (UniProt Q8IBS5); experiment: PfCDPK4 kinase inhibitors, biochemical, TCAMS library (AID 1159588; cut-off not given, nearly all actives have IC50 up to about 0.91 µM); settings: recombinant PfCDPK4, Kinase-Glo ATP depletion luminescence
Calcium-dependent protein kinase 4 (Plasmodium falciparum (isolate 3D7)), sequence (Q8IBS5 whole entry, looked up): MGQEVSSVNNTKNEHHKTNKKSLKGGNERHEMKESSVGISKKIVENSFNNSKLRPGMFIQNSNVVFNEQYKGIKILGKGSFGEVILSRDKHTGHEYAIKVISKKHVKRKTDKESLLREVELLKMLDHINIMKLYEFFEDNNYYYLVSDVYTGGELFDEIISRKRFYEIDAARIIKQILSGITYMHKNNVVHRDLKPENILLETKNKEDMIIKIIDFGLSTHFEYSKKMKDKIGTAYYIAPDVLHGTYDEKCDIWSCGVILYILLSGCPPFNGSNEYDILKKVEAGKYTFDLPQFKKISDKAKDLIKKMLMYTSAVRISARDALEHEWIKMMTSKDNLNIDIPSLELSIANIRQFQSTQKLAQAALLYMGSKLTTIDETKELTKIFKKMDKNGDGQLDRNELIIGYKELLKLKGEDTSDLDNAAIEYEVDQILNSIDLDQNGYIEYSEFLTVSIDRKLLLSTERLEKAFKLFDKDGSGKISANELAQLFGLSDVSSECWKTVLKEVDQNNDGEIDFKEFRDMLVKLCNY

| Structure (SMILES) | growth inhibition [1] | inhibition [2] [%] | inhibition [3] [%] | growth inhibition [4] | outcome [5] | outcome [6] | outcome [7] | outcome [8] |
| --- | --- | --- | --- | --- | --- | --- | --- | --- |
| Cn1cncc1-c1ccc2c(-c3ccsc3)cnc(N)c2c1 | 72% (active) | 41 | -3 | 97% (active) | inactive | inactive | inactive | inactive |
| COc1ccc(NC(=O)[C@H](CC(C)C)Nc2ccnc(Nc3ccccc3)n2)cc1 | 32% | -7 | 3 | 92% (active) | inactive | inactive | inactive | inactive |
| CN(C)CCCn1c(C(=O)OC(c2ccccc2)c2ccccc2)cc2cc(OCc3ccccc3)ccc21 | 85% (active) | 12 | 0 | 82% (active) | inactive | inactive | inactive | inactive |
| CC(C)c1ccc2[nH]c(C(=O)NC3CCC(N4CCCc5ccc(C#N)cc5C4)CC3)cc2c1 (stereo not given) | 27% | 48 | -3 | 91% (active) | inactive | inactive | inactive | inactive |
| CC(C)NCc1cccc(-c2ccc(NC(=O)c3cccc(C#N)c3)cc2)c1 | 95% (active) | 22 | 6 | 101% (active) | inactive | inactive | inactive | inactive |
| CCC(=O)N(c1ccccc1)C1CCN(CCCC(NC(=O)Nc2cc(C(F)(F)F)cc(C(F)(F)F)c2)c2ccc(Cl)c(Cl)c2)CC1 (stereo not given) | 18% | 29 | -5 | 99% (active) | inactive | inactive | inactive | inactive |
| Nc1cccc(CNCc2ccc(-c3cccc(-c4nc5ccc(F)cc5[nH]4)c3)cc2)c1 | 94% (active) | 36 | -3 | 101% (active) | inactive | inactive | inactive | inactive |
| CC1(C)[C@H]2C=C(CN3CCC(NC(=O)Nc4ccc(Cl)c(Cl)c4)CC3)[C@@H]1CC2 | 33% | 28 | 2 | 101% (active) | inactive | inactive | inactive | inactive |
| CN1CCCCC1CCc1cc(C(=O)Nc2ccc(-c3ccc(O)cc3)cc2)ccc1O (stereo not given) | 11% | 6 | 3 | 91% (active) | inactive | inactive | inactive | inactive |
| Cc1ccc(S(=O)(=O)/N=C(\N)NC(N)=O)cc1 | 2% | 26 | 1 | 94% (active) | inactive | inactive | inactive | inactive |
| Cc1cccc2[nH]c(-c3ccc(-c4ccc(CN5CCCC(O)C5)cc4)cc3)nc12 (stereo not given) | 54% (active) | 41 | 6 | 100% (active) | inactive | inactive | inactive | inactive |
| COc1ccc(S(=O)(=O)NC2CCN(c3cc(C)nc(Nc4cccc(C#N)c4)n3)CC2)cc1 | 55% (active) | 9 | -4 | 88% (active) | inactive | inactive | inactive | inactive |
| Nc1nc(Nc2ccc(Cl)cc2)nc2ccccc12 | 21% | 6 | -2 | 101% (active) | inactive | inactive | inactive | inactive |
| Fc1ccc2nccc(NN=Cc3ccccc3Cl)c2c1 | 39% | 3 | 0 | 100% (active) | inactive | inactive | inactive | inactive |
| CC(C)NCc1cccc(-c2cccc(NC(=O)c3cccc(Cl)c3)c2)c1 | 38% | 36 | -10 | 98% (active) | inactive | inactive | inactive | inactive |
| Cc1cccc2[nH]c(-c3cccc(-c4cccc(NC(=O)c5ccoc5)c4)c3)nc12 | 71% (active) | 19 | -4 | 99% (active) | inactive | inactive | inactive | inactive |
| COc1ccc(C2CC(=O)C3=C(C2)NC(C)=C(C(=O)OC2CCCC2)C3c2cccc(O)c2)cc1OC (stereo not given) | 98% (active) | 8 | -1 | 101% (active) | inactive | inactive | inactive | inactive |
| COc1ccc(CCNC(=O)c2cnc3c(c2)nc(-c2cnc(-c4ccccc4)[nH]2)n3CCc2cnc[nH]2)cc1 | 70% (active) | 16 | 1 | 96% (active) | inactive | inactive | inactive | inactive |
| CCCc1ccc(NC(=O)c2ccc(CN3CCCN(Cc4ccc(OC)cc4)CC3)cc2)cc1 | -4% | 47 | 0 | 81% (active) | inactive | inactive | inactive | inactive |
| COc1ccc(NC(=O)c2ccc(-c3nc(-c4ccccc4)cs3)cc2)cc1N1CCN(C)CC1 | 13% | 17 | -3 | 93% (active) | inactive | inactive | inactive | inactive |
